Assay results from PubChem BioAssay AID2778 (National Center for Advancing Translational Sciences (NCATS), 2010).
Results filed as inconclusive are left out. Activity calls are given as the source filed them. The call rests on the fitted dose curve; in most records, active means well fitted inhibition curve with a large enough effect; inconclusive means small, poorly fitted or top-dose-only effect, or effect the other way; inactive means flat fitted curve, though single readings scatter.

Biological target: Menin (Homo sapiens) (UniProt O00255)
Sequence (O00255 whole entry, looked up): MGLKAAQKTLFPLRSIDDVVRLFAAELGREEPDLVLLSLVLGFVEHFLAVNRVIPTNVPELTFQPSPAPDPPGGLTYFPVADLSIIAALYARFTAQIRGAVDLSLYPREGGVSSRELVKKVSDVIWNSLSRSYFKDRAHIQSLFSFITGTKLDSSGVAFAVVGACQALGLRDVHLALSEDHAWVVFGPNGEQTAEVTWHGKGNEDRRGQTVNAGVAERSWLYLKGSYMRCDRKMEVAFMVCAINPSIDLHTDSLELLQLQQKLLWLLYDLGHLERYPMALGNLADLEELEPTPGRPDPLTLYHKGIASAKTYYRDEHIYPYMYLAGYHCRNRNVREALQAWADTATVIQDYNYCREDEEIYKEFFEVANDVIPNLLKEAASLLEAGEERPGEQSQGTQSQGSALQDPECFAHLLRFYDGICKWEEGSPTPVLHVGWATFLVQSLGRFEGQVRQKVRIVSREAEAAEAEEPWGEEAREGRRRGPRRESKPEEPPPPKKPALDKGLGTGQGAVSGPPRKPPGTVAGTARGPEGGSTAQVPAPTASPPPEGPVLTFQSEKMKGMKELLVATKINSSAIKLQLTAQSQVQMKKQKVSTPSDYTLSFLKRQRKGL
Assay: Confirmation of Inhibitors Targeting the Menin-MLL Interaction in MLL Related Leukemias: Confirmation in an HTRF (commercial TR-FRET) Assay using His-tagged menin and biotin-labeled MLL peptide
Conditions: His-menin / biotin-MLL peptide binding; series mostly up to 126 µM
How it was run: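 Compounds were incubated 1 hr at ambient with a preformed His6-menin (200 nM)/biotinylated MLL-w.t. peptide (80 nM) complex in Tris pH 7.5 buffer; anti-His Eu-cryptate (3.5 nM) and SA-XL665 (10 nM) added, TR-FRET read after 1h.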
Potency means the concentration at half of the fitted maximal effect.

Potency, active:
CS(=O)(=O)c1ccc2nc(NC(=O)Nc3cccc(Cl)c3)sc2c1 112 µM

Potency, inactive:
O=C(C1=C(O)C(=O)N(CCN2CCOCC2)C1c1cccc(Br)c1)c1cccs1 (centres undefined)
CCCCC(=O)NC(=S)Nc1nnn(CCC)n1
O=C(CS)Nc1ccc2ccccc2c1
Cc1cccc(Nc2nnc(SCC(=O)NC(=O)Nc3ccc4c(c3)OCCO4)s2)c1
O=C(NC1CCN(c2ncccn2)CC1)c1c(F)cccc1F
O=C(/C=C/c1ccccc1)c1cccs1
O=C(Nc1nnc(SCc2ccc(F)cc2)s1)c1ccc2c(c1)C(=O)N(c1ccccc1Cl)C2=O
COCCNC(=O)C(OC(=O)c1nsc(Cl)c1Cl)C(C)C (centres undefined)
C=C(C)CNC(=S)Nc1cccc2cnccc12
CSC[C@@H]1NC(=S)N(c2ccc(C)cc2)C1=O
CC(=O)c1cccc(NS(=O)(=O)c2ccc(N/C=C\C(=O)c3ccc(F)cc3)cc2)c1
c1ccc2c(c1)nc(N1CCOCC1)c1c3ccccc3[nH]c21
C=C1CCC[C@]2(C)C[C@H]3OC(=O)C(CNCCN(CC)CC)[C@H]3CC12 (some centres undefined)
OC(c1ccccn1)(c1ccccn1)c1ccccn1
O=C(NC(=S)N1CCCc2ccccc21)c1ccc([N+](=O)[O-])cc1
Nc1cccc2c1C(=O)N(C(=O)c1ccco1)C2=O
O=C1NC(=S)N/C1=C/c1ccc2ccccc2c1
COc1ccc(NC(=O)NC2(C(=O)N3CCOCC3)CCCCC2)cc1
CCOc1ccccc1N(CC(=O)Nc1ccccc1C(=O)N1CCCC1)S(C)(=O)=O
Cc1cc2c(c(=O)n1Cc1ccccc1)C1O[C@](c3ccsc3)(Cc3cc(C#N)ccc31)O2
Cc1c(CCOC(=O)CC23CC4CC(CC(C)(C4)C2)C3)sc[n+]1Cc1ccc([N+](=O)[O-])cc1
Cc1ccc[n+](-c2nc([O-])sc2/C=N/Nc2ccc([N+](=O)[O-])cc2)c1
O=[N+]([O-])c1ccc(S(=O)(=O)c2ccccc2)nc1
Cc1nc(N2CCN(C)CC2)c2c3c(sc2n1)CCCC3
CCc1nnc(NC(=O)C2(C)COC(c3ccc(OC)cc3)OC2)s1 (centres undefined)
C=C(C)[C@@H]1CC=C(CN2CCN(Cc3ccccc3)CC2)CC1
COc1ccc(C2=C(CN(C)C)C(c3ccccc3)c3ccccc3O2)cc1 (centres undefined)
CCCn1c(C2CCCN2c2nc(C)cs2)nc2cc(Cl)c(Cl)cc21 (centres undefined)
O=C(NC(=S)Nc1ccccc1)c1cc(-c2ccccc2)nc2ccccc12
CCOC(=O)N1CCN(Cc2nnc(-c3ccccc3C)o2)CC1
COc1ccccc1/C=C/C(=O)NC(=S)Nc1ccc(S(=O)(=O)N(C)c2ccccc2)cc1
O=C(O)/C(=C\c1ccc(F)cc1)c1ccc(-c2ccccc2)cc1
O=C(CSc1nnnn1-c1ccc(O)cc1)N1N=C(c2ccc3ccccc3c2)CC1c1ccccc1 (centres undefined)
